In article PMC11006913:
Changes are numbered by the printed parent chain.

Columns and labels:
Assay in all cases: PBM; 200 nM protein, PBS
Conditions in all cases: dsDNA, one strand shown
[1] = target: NKX2-5 (Homo sapiens, UniProt P52952 125-210, R139K)
[2] = target: T1, NKX2-4 (Homo sapiens, UniProt Q9H2Z4 175-261, P217L)
T1 sequence: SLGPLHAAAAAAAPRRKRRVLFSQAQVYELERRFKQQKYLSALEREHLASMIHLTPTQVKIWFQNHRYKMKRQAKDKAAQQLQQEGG

[3] = target: T2, NKX2-4 (Homo sapiens, UniProt Q9H2Z4 175-261, T231S)
T2 sequence: T1 sequence with L43P, T57S

[4] = target: T3, NKX2-4 (Homo sapiens, UniProt Q9H2Z4 175-261)
T3 sequence: T1 sequence with L43P

[5] = target: T4, NKX2-6 (Homo sapiens, UniProt A6NCS4 118-204, R150C)
T4 sequence: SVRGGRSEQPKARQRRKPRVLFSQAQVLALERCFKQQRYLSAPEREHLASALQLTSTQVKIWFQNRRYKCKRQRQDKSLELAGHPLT

[6] = target: T5, NKX2-6 (Homo sapiens, UniProt A6NCS4 118-204)
T5 sequence: T4 sequence with C33R

[7] = target: T6, NKX2-4 (Homo sapiens, UniProt Q9H2Z4 175-261, R246Q)
T6 sequence: T1 sequence with L43P, R72Q

[8] = target: T7, NKX2-6 (Homo sapiens, UniProt A6NCS4 118-204, F151L)
T7 sequence: T4 sequence with C33R, F34L

[9] = target: NKX3-2 (Homo sapiens, UniProt P78367 192-278, P234S)
NKX3-2 (Homo sapiens, UniProt P78367 192-278, P234S), sequence (P78367 192-278 P234S): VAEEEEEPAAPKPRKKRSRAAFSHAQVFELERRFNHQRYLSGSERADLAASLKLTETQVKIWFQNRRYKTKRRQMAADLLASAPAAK

[10] = target: NKX2-5 (Homo sapiens, UniProt P52952 125-210)
NKX2-5 (Homo sapiens, UniProt P52952 125-210), sequence (P52952 125-210): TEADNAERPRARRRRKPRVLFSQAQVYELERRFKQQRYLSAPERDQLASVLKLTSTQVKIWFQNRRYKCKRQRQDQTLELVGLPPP

[11] = target: NKX3-2 (Homo sapiens, UniProt P78367 192-278)
NKX3-2 (Homo sapiens, UniProt P78367 192-278), sequence (P78367 192-278): as the sequence (P78367 192-278 P234S) above, with S43P counted along it

NKX2-5 (Homo sapiens, UniProt P52952 125-210, R139K), sequence (P52952 125-210 R139K): as the sequence (P52952 125-210) above, with R15K counted along it

AACACTTA
binding signal [1]: 12.7 upbm affinity estimate (log intensity, higher = more binding, comparable within an allelic series)
binding signal [2]: 12.5 upbm affinity estimate (log intensity, higher = more binding, comparable within an allelic series)
binding signal [3]: 12.8 upbm affinity estimate (log intensity, higher = more binding, comparable within an allelic series)
binding signal [4]: 12.4 upbm affinity estimate (log intensity, higher = more binding, comparable within an allelic series)
binding signal [5]: 11.8 upbm affinity estimate (log intensity, higher = more binding, comparable within an allelic series)
binding signal [6]: 13.6 upbm affinity estimate (log intensity, higher = more binding, comparable within an allelic series)
binding signal [7]: 12.9 upbm affinity estimate (log intensity, higher = more binding, comparable within an allelic series)
binding signal [8]: 11.3 upbm affinity estimate (log intensity, higher = more binding, comparable within an allelic series)
binding signal [9]: 12.7 upbm affinity estimate (log intensity, higher = more binding, comparable within an allelic series)
binding signal [10]: 12.6 upbm affinity estimate (log intensity, higher = more binding, comparable within an allelic series)
binding signal [11]: 12.7 upbm affinity estimate (log intensity, higher = more binding, comparable within an allelic series)

CACTTAAC
binding signal [1]: 12.8 upbm affinity estimate (log intensity, higher = more binding, comparable within an allelic series)
binding signal [2]: 12.5 upbm affinity estimate (log intensity, higher = more binding, comparable within an allelic series)
binding signal [3]: 12.9 upbm affinity estimate (log intensity, higher = more binding, comparable within an allelic series)
binding signal [4]: 12.4 upbm affinity estimate (log intensity, higher = more binding, comparable within an allelic series)
binding signal [5]: 11.8 upbm affinity estimate (log intensity, higher = more binding, comparable within an allelic series)
binding signal [6]: 13.7 upbm affinity estimate (log intensity, higher = more binding, comparable within an allelic series)
binding signal [7]: 13.1 upbm affinity estimate (log intensity, higher = more binding, comparable within an allelic series)
binding signal [8]: 11.2 upbm affinity estimate (log intensity, higher = more binding, comparable within an allelic series)
binding signal [9]: 12.9 upbm affinity estimate (log intensity, higher = more binding, comparable within an allelic series)
binding signal [10]: 12.8 upbm affinity estimate (log intensity, higher = more binding, comparable within an allelic series)
binding signal [11]: 12.9 upbm affinity estimate (log intensity, higher = more binding, comparable within an allelic series)

CACTTAAG
binding signal [1]: 13.2 upbm affinity estimate (log intensity, higher = more binding, comparable within an allelic series)
binding signal [2]: 12.7 upbm affinity estimate (log intensity, higher = more binding, comparable within an allelic series)
binding signal [3]: 13 upbm affinity estimate (log intensity, higher = more binding, comparable within an allelic series)
binding signal [4]: 12.5 upbm affinity estimate (log intensity, higher = more binding, comparable within an allelic series)
binding signal [5]: 12.2 upbm affinity estimate (log intensity, higher = more binding, comparable within an allelic series)
binding signal [6]: 14 upbm affinity estimate (log intensity, higher = more binding, comparable within an allelic series)
binding signal [7]: 13.2 upbm affinity estimate (log intensity, higher = more binding, comparable within an allelic series)
binding signal [8]: 11.5 upbm affinity estimate (log intensity, higher = more binding, comparable within an allelic series)
binding signal [9]: 13 upbm affinity estimate (log intensity, higher = more binding, comparable within an allelic series)
binding signal [10]: 13.1 upbm affinity estimate (log intensity, higher = more binding, comparable within an allelic series)
binding signal [11]: 13.1 upbm affinity estimate (log intensity, higher = more binding, comparable within an allelic series)

CACTTATC
binding signal [1]: 12.8 upbm affinity estimate (log intensity, higher = more binding, comparable within an allelic series)
binding signal [2]: 12.7 upbm affinity estimate (log intensity, higher = more binding, comparable within an allelic series)
binding signal [3]: 13 upbm affinity estimate (log intensity, higher = more binding, comparable within an allelic series)
binding signal [4]: 12.5 upbm affinity estimate (log intensity, higher = more binding, comparable within an allelic series)
binding signal [5]: 12.1 upbm affinity estimate (log intensity, higher = more binding, comparable within an allelic series)
binding signal [6]: 13.8 upbm affinity estimate (log intensity, higher = more binding, comparable within an allelic series)
binding signal [7]: 13.2 upbm affinity estimate (log intensity, higher = more binding, comparable within an allelic series)
binding signal [8]: 11.2 upbm affinity estimate (log intensity, higher = more binding, comparable within an allelic series)
binding signal [9]: 12.7 upbm affinity estimate (log intensity, higher = more binding, comparable within an allelic series)
binding signal [10]: 12.8 upbm affinity estimate (log intensity, higher = more binding, comparable within an allelic series)
binding signal [11]: 12.8 upbm affinity estimate (log intensity, higher = more binding, comparable within an allelic series)

ACTTAAGT
binding signal [1]: 12.8 upbm affinity estimate (log intensity, higher = more binding, comparable within an allelic series)
binding signal [2]: 12.5 upbm affinity estimate (log intensity, higher = more binding, comparable within an allelic series)
binding signal [3]: 12.9 upbm affinity estimate (log intensity, higher = more binding, comparable within an allelic series)
binding signal [4]: 12.4 upbm affinity estimate (log intensity, higher = more binding, comparable within an allelic series)
binding signal [5]: 11.8 upbm affinity estimate (log intensity, higher = more binding, comparable within an allelic series)
binding signal [6]: 13.7 upbm affinity estimate (log intensity, higher = more binding, comparable within an allelic series)
binding signal [7]: 13 upbm affinity estimate (log intensity, higher = more binding, comparable within an allelic series)
binding signal [8]: 11.2 upbm affinity estimate (log intensity, higher = more binding, comparable within an allelic series)
binding signal [9]: 12.6 upbm affinity estimate (log intensity, higher = more binding, comparable within an allelic series)
binding signal [10]: 12.9 upbm affinity estimate (log intensity, higher = more binding, comparable within an allelic series)
binding signal [11]: 12.7 upbm affinity estimate (log intensity, higher = more binding, comparable within an allelic series)

GTACTTCA
binding signal [1]: 12.5 upbm affinity estimate (log intensity, higher = more binding, comparable within an allelic series)
binding signal [2]: 12.7 upbm affinity estimate (log intensity, higher = more binding, comparable within an allelic series)
binding signal [3]: 13.1 upbm affinity estimate (log intensity, higher = more binding, comparable within an allelic series)
binding signal [4]: 12.6 upbm affinity estimate (log intensity, higher = more binding, comparable within an allelic series)
binding signal [5]: 11.7 upbm affinity estimate (log intensity, higher = more binding, comparable within an allelic series)
binding signal [6]: 13.4 upbm affinity estimate (log intensity, higher = more binding, comparable within an allelic series)
binding signal [7]: 13.2 upbm affinity estimate (log intensity, higher = more binding, comparable within an allelic series)
binding signal [8]: 10.8 upbm affinity estimate (log intensity, higher = more binding, comparable within an allelic series)
binding signal [10]: 12.4 upbm affinity estimate (log intensity, higher = more binding, comparable within an allelic series)
